PubChem BioAssay (NCI)
“And” between values parts separate entries of the source, which are not always exact repeats. Equal values may be shown once. Compounds without any hit were thinned out: in the full panel of roughly 83,000, 20% have a hit.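 Testing used 96-well plates and a 48-hour single-concentration exposure. Example: -40 means 40% of the starting cells died.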 Unmarked numbers belong to inactive results. The source made the active and inactive calls. Rule for the calls: active = growth percent below 10; inactive = the rest.

tested on: MDA-MB-468 breast; experiment: NCI-60 one-dose screen, 48 h (100 = growth as untreated, 0 = no growth, -100 = all killed); conditions: 10 µM unless noted

Compound | growth
COc1ccc(C(=O)c2cc(OC)c(OC)c(OC)c2)cc1OC(=O)CCl | 63.4%
O=[N+]([O-])c1cccc(/C=C/c2ccc3ccccc3n2)c1 | 71.2%
Cc1cc(C(C)(CC(C)C)c2ccc(O)c(C)c2)ccc1O | 103%
O=C(Nc1ccc(OCc2nnc(-c3ccc(Cl)cc3)o2)c(F)c1)Nc1ccc(Cl)c(C(F)(F)F)c1 | -24.8% (active)
COc1ccc(-c2nc(-c3nc4cc(Cl)c(Cl)cc4[nH]3)c3ccccn23)cc1 | 66.6%
O=Cc1ccc(O)c(O)c1 | 93.4%
O=C(O)/C(=C/c1ccc(O)cc1)c1ccccc1 | 96.9%
Cc1ccc(Cl)cc1NC(=O)CCl | 73.5%
Cc1ncc([N+](=O)[O-])n1CCOc1ccc(C(=O)/C=C/c2ccc(C(F)(F)F)cc2)cc1 | 71.3%
c1ccc(NCc2ccc3c(c2)OCO3)cc1 | 104% and 97.7%
O=C1/C(=C/c2ccc([N+](=O)[O-])s2)Oc2ccccc21 | -34.1% (active)
CCN(CC)CCCNc1cc(OC)c(OC)c2cccnc12 | 90.5%
Cc1nc([P+](c2ccccc2)(c2ccccc2)c2ccccc2)c(Sc2sc(-c3ccccc3)nc2[P+](c2ccccc2)(c2ccccc2)c2ccccc2)o1 | -31.6% (active)
NC(=O)c1cccc(C#CCNC[C@H]2C[C@@H](n3ccc4c(Cl)ncnc43)[C@H](O)[C@@H]2O)c1 | 95.9%
Cl.[Pt].[c-]1ccccc1-c1ccccn1.c1ccc(P(c2ccccc2)C([PH+](c2ccccc2)c2ccccc2)[PH+](c2ccccc2)c2ccccc2)cc1 | -6.8% (active)
O=C(N/N=C/c1cccc2ccccc12)C1CC1 | 120% and 106%
COc1cc(/C=C/C(=O)c2cc(OC)c(OC)c(OC)c2)ccc1Oc1nc2c(c(=O)n(C)c(=O)n2C)n1C | -72% (active)
C=CCN1CCCC1=O | 96.5%
CNc1nc(C)c(-c2nc(Nc3cccc(S(N)(=O)=O)c3)ncc2F)s1 | -38.3% (active)
CN1CCN(c2ccc(NC3=C(Cl)C(=O)c4ncccc4C3=O)cc2C#N)CC1 | -65% (active)
Clc1ccc(-n2ncc3c(NCCCN4CCOCC4)ncnc32)cc1 | 74.4%
COC1=CC(c2ccc[nH]2)=N/C1=C\c1[nH]c(C)c(C(=O)Oc2ccccc2)c1C | -82.9% (active)
CC[C@@H](C(=O)[C@@H](C)[C@@H](O)[C@H](C)[C@@H]1O[C@@H]([C@@H](CC)C(=O)O)CC[C@@H]1C)[C@H]1OC2(C=C[C@@H](O)[C@]3(CC[C@@](C)([C@H]4CC[C@](O)(CC)[C@H](C)O4)O3)O2)[C@H](C)C[C@@H]1C (stereo partly specified) | -9.66% (active)
COc1ccc(C2=NN(C(C)=O)C(c3ccc(Oc4ccnc5cc(Cl)ccc45)c(OC)c3)C2)cc1 (stereo unspecified) | 54%
CN1CCN(Cc2ccc(NC(=O)c3cncc(C#Cc4cnccc4C(F)(F)F)c3)cc2C(F)(F)F)CC1 | 84.4%
CCCCCCCCc1cc(Cl)c(O)c(Cl)c1 | 119%
